# According to PubChem BioAssay AID1159580 (chemical genetic matrix, 2015):
# Among all 5,500 compounds or so, about 2,000 (36%) were called active. Inconclusive results (about 18%) are left out. Some of the results follow. Values without a mark were called inactive. No stated cut-off is given here; in the data, active means normalized growth mostly below about 0.91 (no sharp cut-off); inconclusive means no clear call, values can overlap the other calls; inactive means mostly above about 0.92.
# Assay: chemical genetic growth profiling, strain panel (AID 1159580);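 further: tested at 20 µM; growth read once vehicle control cultures reached saturation at 30 °C; 1 = growth at the plate median or of vehicle wells; lower values mean less growth of the strain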
# Settings: S. cerevisiae deletion strains, growth OD
# [1] = locus YAL040C, strain CLN3, active compounds read low
# [2] = locus YCL061C, strain MRC1 (second series), active compounds read low
# [3] = locus YDR363W, strain ESC2, active compounds read low
# [4] = locus YER002W, strain NOP16, active compounds read low
# [5] = locus YGR078C, strain PAC10, active compounds read low
# [6] = locus YJR075W, strain HOC1, active compounds read low
# [7] = locus YMR263W, strain SAP30, active compounds read low
# [8] = locus YMR307W, strain GAS1, active compounds read low
# [9] = locus YNL175C, strain NOP13, active compounds read low
# [10] = locus YNL197C, strain WHI3, active compounds read low
# [11] = locus YNL224C, strain SQS1, active compounds read low
# [12] = locus YNL322C, strain KRE1, active compounds read low
# [13] = locus YOR083W, strain WHI5 (second series), active compounds read low
# [14] = locus YPL055C, strain LGE1, active compounds read low
# [15] = locus YPL241C, strain CIN2, active compounds read low
# [16] = locus YAL013W, strain DEP1, active compounds read low
# [17] = locus YDL101C, strain DUN1, active compounds read low
# [18] = locus YDR150W, strain NUM1, active compounds read low
# [19] = locus YHR030C, strain SLT2, active compounds read low
# [20] = locus YNL153C, strain GIM3, active compounds read low
structure (smiles),measurement,setting,value
C[C@@H](N)Cc1cnc[nH]1,normalized growth,[1],0.96
same,normalized growth,[2],1.01
same,normalized growth,[3],1.02
same,normalized growth,[4],1.01
same,normalized growth,[5],1.02
same,normalized growth,[6],1.02
same,normalized growth,[7],1.01
same,normalized growth,[8],1.02
same,normalized growth,"locus YNL128W, strain TEP1, active compounds read low",1.01
same,normalized growth,[9],1.01
same,normalized growth,[10],1.02
same,normalized growth,[11],1.02
same,normalized growth,[12],1.02
same,normalized growth,[13],1.04
same,normalized growth,[14],1.03
same,normalized growth,[15],1.01
O=C(Nc1ccc(Br)cc1Cl)C(Cl)(Cl)Cl,normalized growth,[16],0.975
same,normalized growth,"locus YBR229C, strain ROT2, active compounds read low",0.964
same,normalized growth,[17],0.996
same,normalized growth,[18],0.97
same,normalized growth,"locus YEL061C, strain CIN8, active compounds read low",0.945
same,normalized growth,[5],0.943
same,normalized growth,[19],0.635 (active)
same,normalized growth,"locus YHR087W, strain rtc3, active compounds read low",0.935
same,normalized growth,"locus YJR043C, strain POL32, active compounds read low",0.957
same,normalized growth,[6],0.888 (active)
same,normalized growth,"locus YKL190W, strain CNB1, active compounds read low",0.941
same,normalized growth,"locus YLR039C, strain RIC1, active compounds read low",0.609 (active)
same,normalized growth,"locus YLR058C, strain SHM2 (second series), active compounds read low",0.94
same,normalized growth,"locus YLR085C, strain ARP6, active compounds read low",0.782
same,normalized growth,"locus YLR262C, strain YPT6, active compounds read low",0.635 (active)
same,normalized growth,"locus YML094W, strain GIM5, active compounds read low",1.04
same,normalized growth,"locus YMR219W, strain ESC1, active compounds read low",0.955
same,normalized growth,[7],0.963
same,normalized growth,[8],0.56 (active)
same,normalized growth,[20],0.962
same,normalized growth,"locus YNL298W, strain CLA4 (second series), active compounds read low",0.855
same,normalized growth,[12],0.95
same,normalized growth,"locus YNR030W, strain Alg12, active compounds read low",0.935
same,normalized growth,"locus YOL006C, strain TOP1, active compounds read low",0.681 (active)
same,normalized growth,[14],0.956
same,normalized growth,[15],1.02
same,normalized growth,"locus YPR135W, strain CTF4, active compounds read low",0.64 (active)
C/C(O)=C(\C#N)C(=O)Nc1cc(Br)ccc1Br,normalized growth,[16],0.98
same,normalized growth,[1],1.01
same,normalized growth,[2],0.99
same,normalized growth,[18],0.989
same,normalized growth,[3],1.05
same,normalized growth,[4],1
same,normalized growth,[5],0.97
same,normalized growth,"locus YGR229C, strain SMI1, active compounds read low",1.01
same,normalized growth,[6],1.02
same,normalized growth,[7],0.969
same,normalized growth,[20],0.999
same,normalized growth,[9],0.959
same,normalized growth,[10],0.961
same,normalized growth,[11],0.967
same,normalized growth,[12],0.983
same,normalized growth,[13],0.972
same,normalized growth,[15],0.98
O=C(Nc1ccccc1Sc1ccc([N+](=O)[O-])cc1[N+](=O)[O-])C(Cl)(Cl)Cl,normalized growth,"locus YAR019C, strain CDC15, active compounds read low",0.972
same,normalized growth,"locus YBL105C, strain PKC1, active compounds read low",0.972
same,normalized growth,"locus YBR135W, strain CKS1, active compounds read low",0.973
same,normalized growth,"locus YBR136W, strain MEC1, active compounds read low",0.97
same,normalized growth,"locus YBR160W, strain CDC28, active compounds read low",0.983
same,normalized growth,"locus YDL017W, strain CDC7, active compounds read low",0.975
same,normalized growth,"locus YDL028C, strain MPS1, active compounds read low",0.973
same,normalized growth,[17],0.976
same,normalized growth,"locus YDL108W, strain KIN28, active compounds read low",0.958
same,normalized growth,"locus YDL132W, strain cdc53, active compounds read low",0.983
same,normalized growth,"locus YDL214C, strain PRR2, active compounds read low",0.987
same,normalized growth,"locus YDR052C, strain DBF4, active compounds read low",0.974
same,normalized growth,"locus YDR054C, strain cdc34, active compounds read low",0.971
same,normalized growth,"locus YDR226W, strain ADK1, active compounds read low",0.965
same,normalized growth,"locus YDR477W, strain SNF1, active compounds read low",0.977
same,normalized growth,"locus YER123W, strain YCK3, active compounds read low",0.986
same,normalized growth,"locus YER133W, strain GLC7, active compounds read low",0.969
same,normalized growth,"locus YFL009W, strain cdc4, active compounds read low",0.96
same,normalized growth,"locus YFL029C, strain CAK1, active compounds read low",0.973
same,normalized growth,"locus YFR003C, strain YPI1, active compounds read low",0.965
same,normalized growth,"locus YFR019W, strain FAB1, active compounds read low",0.984
same,normalized growth,"locus YFR028C, strain CDC14, active compounds read low",0.966
same,normalized growth,"locus YGR040W, strain KSS1, active compounds read low",0.975
same,normalized growth,"locus YGR052W, strain FMP48, active compounds read low",1.02
same,normalized growth,"locus YGR092W, strain DBF2, active compounds read low",0.985
same,normalized growth,[19],1.02
same,normalized growth,"locus YHR079C, strain IRE1, active compounds read low",0.967
same,normalized growth,"locus YHR082C, strain KSP1, active compounds read low",1.06
same,normalized growth,"locus YHR205W, strain SCH9, active compounds read low",0.795
same,normalized growth,"locus YIL147C, strain SLN1, active compounds read low",0.972
same,normalized growth,"locus YJL095W, strain BCK1, active compounds read low",1.01
same,normalized growth,"locus YJL128C, strain PBS2, active compounds read low",0.92
same,normalized growth,"locus YJL157C, strain FAR1, active compounds read low",0.97
same,normalized growth,"locus YJR016C, strain ILV3, active compounds read low",0.971
same,normalized growth,"locus YJR066W, strain TOR1 (second series), active compounds read low",0.967
same,normalized growth,"locus YJR066W, strain TOR1, active compounds read low",1.1
same,normalized growth,"locus YKL048C, strain ELM1, active compounds read low",0.976
same,normalized growth,"locus YKL067W, strain YNK1, active compounds read low",0.982
same,normalized growth,"locus YKL101W, strain HSL1, active compounds read low",1
same,normalized growth,"locus YKL193C, strain SDS22, active compounds read low",0.965
same,normalized growth,"locus YKL203C, strain TOR2, active compounds read low",1.02
same,normalized growth,"locus YLR113W, strain HOG1, active compounds read low",1.04
same,normalized growth,"locus YLR133W, strain CKI1, active compounds read low",0.977
same,normalized growth,"locus YLR403W, strain SFP1, active compounds read low",0.873
same,normalized growth,"locus YML070W, strain DAK1, active compounds read low",0.998
same,normalized growth,"locus YMR001C, strain CDC5, active compounds read low",0.975
same,normalized growth,"locus YMR205C, strain PFK2 (second series), active compounds read low",0.973
same,normalized growth,"locus YMR277W, strain FCP1, active compounds read low",0.955
same,normalized growth,"locus YNL006W, strain LST8, active compounds read low",0.991
same,normalized growth,"locus YNL020C, strain ARK1, active compounds read low",0.994
same,normalized growth,"locus YNL161W, strain CBK1, active compounds read low",0.968
same,normalized growth,"locus YNL183C, strain NPR1, active compounds read low",1.1
same,normalized growth,"locus YNL207W, strain RIO2, active compounds read low",0.967
same,normalized growth,"locus YNL222W, strain SSU72, active compounds read low",0.976
same,normalized growth,"locus YNL307C, strain MCK1 (second series), active compounds read low",1
same,normalized growth,"locus YOL078W, strain AVO1, active compounds read low",0.978
same,normalized growth,"locus YOL136C, strain PFK27, active compounds read low",0.982
same,normalized growth,"locus YOR061W, strain CKA2, active compounds read low",0.98
same,normalized growth,"locus YOR119C, strain RIO1, active compounds read low",1.05
same,normalized growth,"locus YOR231W, strain MKK1, active compounds read low",1.08
same,normalized growth,"locus YOR329C, strain SCD5, active compounds read low",0.986
same,normalized growth,"locus YPL031C, strain PHO85, active compounds read low",0.959
same,normalized growth,"locus YPL153C, strain RAD53, active compounds read low",0.975
same,normalized growth,"locus YPL204W, strain HRR25, active compounds read low",0.966
same,normalized growth,"locus YPL209C, strain IPL1, active compounds read low",0.971
same,normalized growth,"locus YPL256C, strain CLN2, active compounds read low",0.996
same,normalized growth,"locus YPR025C, strain CCL1, active compounds read low",0.991
same,normalized growth,"locus YPR106W, strain ISR1, active compounds read low",0.952
same,normalized growth,"locus YPR111W, strain DBF20, active compounds read low",0.964
same,normalized growth,"strain NNK1, active compounds read low",0.972
same,normalized growth,"strain TSCII, active compounds read low",0.981
